Several values for one entry are separate records, joined by “and”; a condition that tells them apart may be missing. Identical values can stand only once. Inconclusive results are not listed. Unmarked numbers belong to inactive results. Activity calls are given as the source filed them. Calls come from the whole dose curve; as a rule, active = well fitted curve in the direction sought with a large enough effect; inconclusive = small, poorly fitted or top-dose-only effect, or another doubt; inactive = no such curve, though single readings can be large; an effect the other way counts as inactive or inconclusive.
% is set by controls: 0 for no effect and ±100 for the full control effect; potency is the fitted concentration of half-maximal effect.

One assay is described as follows: P-glycoprotein substrates identified in KB-3-1 adenocarcinoma cell line, qHTS therapeutic library screen (AID 1346986). Note: nearly all actives have a fitted effect of over 60% in size.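 Note: potency is for cytotoxicity meaning loss of cell viability.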 The conditions noted are these: KB-3-1 parental cells viability, CellTiter-Glo, 72 h; series mostly up to 44.5 µM; activity change, negative = cytotoxicity: at the top concentration. The method, boiled down: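 Viability by CellTiter-Glo after 72 h compound exposure at 37 degree C, 5% CO2. Cytotoxic call: curve class -1.1 to -2.4, maximum response >50%, AC50 < 10 uM, compared across KB-3-1 and P-gp-overexpressing KB-8-5-11.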
Consider `COc1cccc(-c2cc(=O)c3ccccc3o2)c1N`, for which the “activity change, negative = cytotoxicity” value is -7.22%.
Turning to `O=C(O)c1ccccc1C(=O)Nc1ccc(-c2ccccc2)cc1`, the result was inactive.
For `CCC(=O)NC[C@H](Cc1ccc(OCCc2nc(-c3ccccc3)oc2C)cc1)NC(C)=CC(=O)c1ccc(C(F)(F)F)cc1`, the outcome was inactive.
Same read-out and setting: the value for `CC1(C)S[C@H]2[C@H](NC(=O)[C@@H](N)c3ccc(O)cc3)C(=O)N2[C@@H]1C(=O)O` was “inactive”; that for `Nc1nc(F)nc2c1ncn2[C@@H]1O[C@H](COP(=O)(O)O)[C@@H](O)[C@H]1O` was “inactive”; that for `CC1(C)Cc2c(sc(NC(=S)NC(=O)c3ccccc3)c2C(=O)O)CO1` was “inactive”.
As to `Cc1ccc([C@@H]2O[C@H](CO)[C@@H](O)[C@H](O)[C@@H]2O)cc1Cc1ccc(-c2ccc(F)cc2)s1`, the result was inactive.
With `NC(=O)c1cnc(-c2ccc(C3(N)CCC3)cc2)c(-c2ccccc2)c1`, the Potency was 16.4 µM (active).
For the molecule `C[C@H](NC(=O)C(=O)Nc1ccccc1C(C)(C)C)C(=O)N[C@@H](CC(=O)O)C(=O)COc1c(F)c(F)cc(F)c1F`, the result was inactive.
For the molecule `OC[C@H]1O[C@@H](Oc2cc(O)cc(C=Cc3ccc(O)cc3)c2)[C@H](O)[C@@H](O)[C@H]1O`, the outcome was inactive.

A further assay is described as follows: P-glycoprotein substrates identified in KB-8-5-11 adenocarcinoma cell line, qHTS therapeutic library screen (AID 1346987). Note: nearly all actives have a fitted effect of over 65% in size. The settings on record: KB-8-5-11 (P-gp overexpressing) viability, CellTiter-Glo, 72 h; series mostly up to 44.5 µM; activity change, negative = cytotoxicity: at the top concentration. The procedure, abridged: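 In this qHTS, P-gp-rich KB-8-5-11 cells received library compounds across a concentration range. Viability was quantified by luminescence after 72 h at 37 degree C.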
Background: In qHTS, concentration-response curves come from the screen itself.
As for `COc1cccc(-c2cc(=O)c3ccccc3o2)c1N`, the call was inactive.
On to `O=C(O)c1ccccc1C(=O)Nc1ccc(-c2ccccc2)cc1`, for which the Potency entry was “inactive”.
For the molecule `CCS(=O)(=O)N1CC(CC#N)(n2cc(-c3ncnc4[nH]ccc34)cn2)C1`, the Potency entry was “inactive”.
Turning to `NC(=O)c1cccc(-c2cc(Nc3ccc(OC(F)(F)F)cc3)ncn2)c1`, the “activity change, negative = cytotoxicity” value is -22.4%.
In the case of `CC(=O)Oc1cc2c(s1)CCN(C(C(=O)C1CC1)c1ccccc1F)C2` (centres undefined), the “activity change, negative = cytotoxicity” value is -0.369%.
As to `CCC(=O)NC[C@H](Cc1ccc(OCCc2nc(-c3ccccc3)oc2C)cc1)NC(C)=CC(=O)c1ccc(C(F)(F)F)cc1`, the call was inactive.
In the case of `CNC(=O)c1ccccc1Sc1ccc2c(C=Cc3ccccn3)n[nH]c2c1`, the Potency is 4.18 µM (active).
In the case of `Cc1ccc(F)c(NC(=O)Nc2ccc(-c3cccc4[nH]nc(N)c34)cc2)c1`, the Potency was 23.5 µM (active).
As for `CN1[C@@H]2CCC[C@@H]1CC(NC(=O)c1nn(C)c3ccccc13)C2` (some centres undefined), the “activity change, negative = cytotoxicity” value was -10.4%.
For `CN1C[C@H]2c3ccccc3Oc3ccc(Cl)cc3[C@@H]2C1`, the “activity change, negative = cytotoxicity” value is -17%.
On to `CC1(C)S[C@H]2[C@H](NC(=O)[C@@H](N)c3ccc(O)cc3)C(=O)N2[C@@H]1C(=O)O`, for which the call was inactive.
Take `c1cc(-c2sc(-c3ccncc3)c(-c3ccncc3)c2-c2ccncc2)ccn1`: the result was inactive.
As to `Nc1nc(F)nc2c1ncn2[C@@H]1O[C@H](COP(=O)(O)O)[C@@H](O)[C@H]1O`, the “activity change, negative = cytotoxicity” value was -24.6%.
With `COc1ccc(-c2coc3cc(O)ccc3c2=O)cc1`, the “activity change, negative = cytotoxicity” value is 4.99%.
For `N[C@@]1(C(=O)O)CS(=O)(=O)[C@H]2[C@H](C(=O)O)[C@H]21`, the “activity change, negative = cytotoxicity” value was -20.2%.
Regarding `CC1(C)Cc2c(sc(NC(=S)NC(=O)c3ccccc3)c2C(=O)O)CO1`, the molecule was called inactive.
Take `O=C(NOCC(O)CO)c1cc(Br)c(F)c(F)c1Nc1ccc(I)cc1F` (centres undefined): the “activity change, negative = cytotoxicity” value was -21.3%.
As to `Cc1ccc([C@@H]2O[C@H](CO)[C@@H](O)[C@H](O)[C@@H]2O)cc1Cc1ccc(-c2ccc(F)cc2)s1`, the “activity change, negative = cytotoxicity” value is 5.51%.
As to `CC(=O)OC1C(C)OC(Oc2c(-c3ccc(O)cc3)oc3cc(O)cc(O)c3c2=O)C(O)C1OC(C)=O` (centres undefined), the call was inactive.
For the molecule `CON=C(C(=O)N[C@@H]1C(=O)N2C(C(=O)OCOC(=O)C(C)(C)C)=C(C=Cc3scnc3C)CS[C@H]12)c1csc(N)n1`, the “activity change, negative = cytotoxicity” value is 1.76%.
Take `CC1(C)CCC[C@@]2(C)[C@@H]1CC[C@@]1(C)OC(=O)C[C@H]21`: the “activity change, negative = cytotoxicity” value is 5.11%.
On to `Cc1cc(OCCCc2c(C(=O)O)n(Cc3cccnc3)c3c(-c4c(COc5ccc(N6CCN([S+](C)(=O)[O-])CC6)cc5)nn(C)c4C)cccc23)cc(C)c1Cl`, for which the “activity change, negative = cytotoxicity” value was -1.24%.
For the molecule `CC(C)(C)Cn1c(N)nc2ccc(-c3[nH]c(C(C)(C)C)nc3-c3ccc(F)cc3)nc21`, the Potency is 20.9 µM (active) and 23.1 µM (active).
`CC(C)C[C@H](CC(=O)O)C(=O)N[C@@H](Cc1c[nH]c2ccccc12)C(=O)N[C@@H](C)c1ccccc1`: the “activity change, negative = cytotoxicity” value was 5.46%.
With `O=C(NC1CCOCC1)c1ccc(-c2cc(-c3cn[nH]c3-c3ccccn3)ccn2)cc1`, the Potency entry is “inactive”.
Consider `O=C(O)C(O)Cc1ccc(O)c(O)c1` (centres undefined), for which the “activity change, negative = cytotoxicity” value was 7.85%.
Consider `CC#CCn1c(N2CCC[C@@H](N)C2)nc2c1c(=O)n(Cc1nc(C)c3ccccc3n1)c(=O)n2C`, for which the “activity change, negative = cytotoxicity” value was 5.35%.
For the molecule `NC(=O)c1cnc(-c2ccc(C3(N)CCC3)cc2)c(-c2ccccc2)c1`, the “activity change, negative = cytotoxicity” value was -11.2%.
With `COc1ccc(-n2c(C)c([N+](=O)[O-])c3ccc(O)cc32)cc1`, the “activity change, negative = cytotoxicity” value was 2.7%.
On to `CC(=Cc1ccccc1)C=C1SC(=S)N(CC(=O)O)C1=O`, for which the molecule was called inactive.
In the case of `N[C@H](CSC(c1ccccc1)(c1ccccc1)c1ccccc1)C(=O)O`, the call was inactive.
As for `C[C@H](NC(=O)C(=O)Nc1ccccc1C(C)(C)C)C(=O)N[C@@H](CC(=O)O)C(=O)COc1c(F)c(F)cc(F)c1F`, the “activity change, negative = cytotoxicity” value was 1.65%.
Consider `CC=CCC=CCCC(=O)[C@H]1O[C@@H]1C(N)=O`, for which the molecule was called inactive.
With `O=C1NC(=O)C(=Cc2ccc(-c3ccc(F)cc3)o2)S1`, the “activity change, negative = cytotoxicity” value is 4.76%.
On to `Clc1cc(Cl)cc(CNc2ncncc2-c2ccc3c(c2)OCO3)c1`, for which the Potency is 13.2 µM (active).
For `OC[C@H]1O[C@@H](Oc2cc(O)cc(C=Cc3ccc(O)cc3)c2)[C@H](O)[C@@H](O)[C@H]1O`, the call was inactive.
On to `O=C1NC(=O)C(=Cc2ccc3c(c2)OC(F)(F)O3)S1`, for which the “activity change, negative = cytotoxicity” value is -15.6%.
As for `CCn1c(C(=O)N(C2CC2)C2CC2)cc2c3c(ncn3C)c(Nc3cc(C)n(C)n3)nc21`, the “activity change, negative = cytotoxicity” value was -7.78%.
Take `CC=CC(=O)N(CC)c1ccccc1C`: the “activity change, negative = cytotoxicity” value is 3.25%.
